Laboratory results taken from PubChem BioAssay.

target: Neurogenic locus notch homolog protein 3 (Homo sapiens) (UniProt Q9UM47); experiment: small molecules binding NOTCH3 protein – biochemical, 635/667 nm fluorescence, primary screen (AID 1096); conditions: small-molecule microarray, 635 nm fluorescence, higher = more signal
Sequence (Q9UM47 whole entry, looked up): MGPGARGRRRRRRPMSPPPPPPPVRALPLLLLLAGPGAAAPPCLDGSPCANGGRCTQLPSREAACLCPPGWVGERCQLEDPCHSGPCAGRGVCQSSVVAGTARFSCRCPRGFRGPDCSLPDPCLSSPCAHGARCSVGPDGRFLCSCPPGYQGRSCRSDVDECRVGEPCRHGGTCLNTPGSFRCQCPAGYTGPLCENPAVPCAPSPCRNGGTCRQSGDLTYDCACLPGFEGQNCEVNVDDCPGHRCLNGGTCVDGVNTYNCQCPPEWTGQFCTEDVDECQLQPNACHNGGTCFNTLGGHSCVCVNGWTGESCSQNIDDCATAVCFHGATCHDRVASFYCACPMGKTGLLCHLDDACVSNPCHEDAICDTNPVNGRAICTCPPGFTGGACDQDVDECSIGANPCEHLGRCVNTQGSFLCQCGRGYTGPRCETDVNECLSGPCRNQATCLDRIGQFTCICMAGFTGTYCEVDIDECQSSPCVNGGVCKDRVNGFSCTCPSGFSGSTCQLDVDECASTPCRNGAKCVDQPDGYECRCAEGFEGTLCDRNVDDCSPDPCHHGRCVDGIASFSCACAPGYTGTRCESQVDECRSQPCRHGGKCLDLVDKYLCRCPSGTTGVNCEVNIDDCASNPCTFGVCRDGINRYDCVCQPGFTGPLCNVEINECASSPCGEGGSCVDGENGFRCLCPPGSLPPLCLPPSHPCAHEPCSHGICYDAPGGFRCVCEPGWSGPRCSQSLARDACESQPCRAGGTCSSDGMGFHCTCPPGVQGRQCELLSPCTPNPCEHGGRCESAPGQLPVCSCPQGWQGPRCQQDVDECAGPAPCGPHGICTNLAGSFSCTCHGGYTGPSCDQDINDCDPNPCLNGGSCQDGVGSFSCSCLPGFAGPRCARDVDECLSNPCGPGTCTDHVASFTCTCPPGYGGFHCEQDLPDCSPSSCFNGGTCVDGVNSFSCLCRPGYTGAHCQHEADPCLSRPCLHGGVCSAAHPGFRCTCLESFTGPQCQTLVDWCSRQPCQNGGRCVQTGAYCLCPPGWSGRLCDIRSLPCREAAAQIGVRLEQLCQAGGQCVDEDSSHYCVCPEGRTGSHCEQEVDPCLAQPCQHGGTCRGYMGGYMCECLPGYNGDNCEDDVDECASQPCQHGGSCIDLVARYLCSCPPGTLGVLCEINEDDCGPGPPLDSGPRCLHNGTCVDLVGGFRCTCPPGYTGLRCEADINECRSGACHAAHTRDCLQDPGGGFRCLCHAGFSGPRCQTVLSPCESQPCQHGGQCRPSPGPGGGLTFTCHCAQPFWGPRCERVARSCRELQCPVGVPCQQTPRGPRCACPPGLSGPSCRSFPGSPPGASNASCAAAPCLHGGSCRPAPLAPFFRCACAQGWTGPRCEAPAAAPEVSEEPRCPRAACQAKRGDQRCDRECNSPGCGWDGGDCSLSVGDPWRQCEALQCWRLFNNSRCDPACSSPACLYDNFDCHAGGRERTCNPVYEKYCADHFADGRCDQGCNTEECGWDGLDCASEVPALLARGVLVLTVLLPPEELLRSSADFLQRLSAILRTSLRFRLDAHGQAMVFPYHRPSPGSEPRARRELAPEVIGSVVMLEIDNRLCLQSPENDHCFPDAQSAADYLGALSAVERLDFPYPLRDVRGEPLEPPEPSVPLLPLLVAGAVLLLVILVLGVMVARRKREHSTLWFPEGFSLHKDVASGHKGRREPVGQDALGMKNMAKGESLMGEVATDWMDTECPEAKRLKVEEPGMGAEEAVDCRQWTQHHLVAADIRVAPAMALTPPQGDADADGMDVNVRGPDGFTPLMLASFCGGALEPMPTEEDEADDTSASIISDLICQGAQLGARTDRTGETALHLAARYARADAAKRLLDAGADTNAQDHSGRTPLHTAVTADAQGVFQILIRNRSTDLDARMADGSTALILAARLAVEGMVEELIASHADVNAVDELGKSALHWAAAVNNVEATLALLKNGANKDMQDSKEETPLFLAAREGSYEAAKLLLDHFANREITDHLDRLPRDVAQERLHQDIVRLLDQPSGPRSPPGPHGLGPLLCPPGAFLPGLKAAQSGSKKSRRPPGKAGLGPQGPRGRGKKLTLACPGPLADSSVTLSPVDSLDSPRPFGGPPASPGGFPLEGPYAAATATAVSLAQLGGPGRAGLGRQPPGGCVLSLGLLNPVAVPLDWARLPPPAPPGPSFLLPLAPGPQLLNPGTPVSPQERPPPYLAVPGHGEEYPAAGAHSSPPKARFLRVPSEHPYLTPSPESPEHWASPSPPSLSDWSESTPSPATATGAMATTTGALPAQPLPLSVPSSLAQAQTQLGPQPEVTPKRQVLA

Going from `CC[C@@H]1C=C(C(=O)O)[C@H](c2ccc(C)cc2)N1S(=O)(=O)c1ccc(C)cc1` to `Cc1ccc(S[C@]2(C(=O)NCC(C)C)CC(=O)N(Cc3cc(C(F)(F)F)cc(C(F)(F)F)c3)[C@@H]2c2ccc(CO)cc2)cc1`, the composite z-score falls from 0.939 to -0.643.

Going from `COCC(=C=CC[C@@H](O)c1ccc(OCCO)cc1)C[C@@H](O)c1ccccn1` to `C=C(/C(=C/C[C@H](OC(=O)c1ccncc1)c1ccc(OCCO)cc1)c1cc(C(=O)OC)ccc1OC)C(C)C`, the composite z-score rises from -0.0817 to 0.381.

Going from `C=CCN1Cc2ccccc2[C@@H]2OC(c3ccc(OCCCO)cc3)=N[C@]2(CCS(=O)(=O)c2ccccc2)C1=O` to `CCOC(=O)C[C@H]1[C@H](OC(=O)c2ccc(-c3ccccc3)cc2)[C@@H](NC(=O)c2ccccc2)c2cc(OCCCO)ccc2N1C(=O)Cc1ccc(OC)cc1`, the composite z-score falls from 1.01 to -0.712.

Compared with `COc1cc(OC)c(C(O)C2C=CC3C(=O)NC(=O)C3N2Nc2ccccn2)cc1Br` (stereo unspecified), `COc1ccc(C(O)C2C=CC3C(=O)N(C)C(=O)C3N2NC(=O)OC(C)(C)C)c2ccccc12` (stereo unspecified) is higher in composite z-score: 0.716 for the first, 1.08 for the second.

Compared with `COC(=O)[C@H](Cc1ccccc1)N[C@H](/C=C/C1CC1)[C@@H](O)Cc1ccccc1`, `OCC1C=C(/C=C/c2ccccc2)CN1Cc1ccccc1Br` (stereo unspecified) is higher in composite z-score: -0.469 for the first, 0.854 for the second.

Going from `O=C1C2C=CC(C(O)c3ccc4c(c3)OCO4)N(Nc3ccc([N+](=O)[O-])cc3)C2C(=O)N1c1ccccc1` (stereo unspecified) to `O=C1C2C=CC(C(O)c3ccc(-c4ccccc4)s3)N(Nc3ccccc3)C2C(=O)N1c1ccccc1` (stereo unspecified), the composite z-score rises from 0.777 to 1.11.

Compared with `CC(C)CNC(=O)[C@@]1(Cc2ccccc2I)c2ccccc2C(=O)N(Cc2ccccc2C(F)(F)F)[C@H]1c1ccc(CO)cc1`, `O=C(NCCN1CCOCC1)[C@@H]1c2ccccc2C(=O)N(Cc2cc(C(F)(F)F)cc(C(F)(F)F)c2)[C@H]1c1ccc(CO)cc1` is higher in composite z-score: -0.771 for the first, -0.578 for the second.

Compared with `COc1cc2c(cc1O)C(c1cccs1)N(Cc1cccc(OC(F)(F)F)c1)CC2` (stereo unspecified), `COC(=O)[C@@]1(Cc2ccccc2)[C@H]2c3cc(C(=O)N4CCCC4)n(Cc4ccc(O)c(OC)c4)c3C[C@H]2CN1C(=O)c1ccccc1` is higher in composite z-score: 0.108 for the first, 0.79 for the second.

First: CC1CC/C=C\[C@H]2OC34C=CCN(Cc5ccccc5)C(=O)[C@H]3N(C(C)CO)C(=O)[C@@H]4C2C(=O)O1 (stereo partly specified)
Second: O=C1OCCC/C=C\[C@H]2OC34C=CCN(c5ccc6ccccc6c5)C(=O)[C@H]3N(CCCCCO)C(=O)[C@@H]4C12 (stereo partly specified)
The composite z-score of the first is higher: 0.158 for the first, -0.359 for the second.

Going from `COc1ccc(NN2C(C(O)c3ccc(N(C)C)cc3)C=CC3C(=O)N(C4CCCCC4)C(=O)C32)cc1` (stereo unspecified) to `CN1C(=O)C2C=CC(C(O)c3ccc(F)cc3)N(N(c3ccccc3)c3ccccc3)C2C1=O` (stereo unspecified), the composite z-score falls from 1.09 to 0.121.

First: NC(=O)[C@@H]1[C@H]2C(=O)O[C@H](c3ccccc3)[C@H](c3ccccc3)N2[C@H](c2ccc(O)cc2)[C@@]12C(=O)Nc1ccc(C#CC3=CCCCC3)cc12
Second: O=C1O[C@@H](c2ccccc2)[C@@H](c2ccccc2)N2[C@@H](c3ccccc3OCCO)[C@]3(C(=O)Nc4ccccc43)[C@@H](C(=O)O)[C@H]12
The composite z-score of the first is higher: 1.11 for the first, 0.406 for the second.

First: C=CCC(OC(C)=O)[C@@H]1[C@@H](N(Cc2ccc(-c3cccc(C(F)(F)F)c3)o2)C(=O)c2cccc3ccccc23)c2cc(OCCCO)ccc2N1C(=O)Cc1ccc2ccccc2c1 (stereo partly specified)
Second: C=CCNC(=O)[C@@H]1[C@H]2C(=O)O[C@H](c3ccccc3)[C@H](c3ccccc3)N2[C@H](c2ccc(OCCO)cc2)[C@@]12C(=O)N(C(=O)OCCOC)c1ccc(C#CCC(C(=O)OC)C(=O)OC)cc12
The composite z-score of the first is lower: 0.0384 for the first, 1.03 for the second.

First: COc1ccc([C@H]2C[C@H]3C(I)=C[C@@H]2C(=O)[C@]32CO2)cc1
Second: COc1ccc([Si](C)(C)[C@H]2[C@H](CCO)O[C@@]3(C(=O)N(Cc4ccccc4)c4ccc(N5CCCCC5=O)cc43)[C@@H]2C)cc1
The composite z-score of the first is lower: 0.816 for the first, 0.932 for the second.

Going from `C[N+](C)(C)CCCC[C@@H]1NC(=O)[C@@H]2C[C@H](C(=O)NCCCCCN)[C@H](c3ccc(O)cc3)N2C1=O` to `CCN(CC)c1ccc(N2CC=CC34O[C@@H]5C=CCOC(=O)[C@@H]5[C@H]3C(=O)N(CCCCCCO)[C@@H]4C2=O)cc1` (stereo partly specified), the composite z-score falls from 1.09 to -0.136.

Compared with `COc1ccc(C(=O)Nc2cccc(CN3C(=O)[C@]4(O[C@H](CCn5cc(CCO)nn5)[C@@H]([Si](C)(C)c5ccc(OC)cc5)[C@@H]4C)c4ccccc43)c2)cc1`, `COCCOC(=O)N1C(=O)[C@@]2(c3cc(C#CC4(O)CCCCCC4)ccc31)[C@H](c1ccccc1OCCO)N1[C@H](c3ccccc3)[C@H](c3ccccc3)OC(=O)[C@H]1[C@@H]2C(=O)N1CCc2cc(OC)c(OC)cc2C1` is higher in composite z-score: 0.556 for the first, 1.05 for the second.

Compared with `O=C1C2C=CC(C(O)c3cc(C(F)(F)F)cc(C(F)(F)F)c3)N(Nc3ccccc3)C2C(=O)N1c1ccccc1` (stereo unspecified), `O=C1C2C=CC(C(O)c3c(F)cccc3Cl)N(Nc3ccccc3F)C2C(=O)N1c1ccccc1` (stereo unspecified) is higher in composite z-score: 0.581 for the first, 1.05 for the second.

Compared with `O=C1OCC=C[C@H]2OC34C=CCN(CCN5CCOCC5)C(=O)[C@H]3N(CCO)C(=O)[C@@H]4[C@@H]12` (stereo partly specified), `CCCCCCc1nc(-c2ccc(-c3ccc(Cl)c(Cl)c3)o2)cc2c1[Si](C(C)C)(C(C)C)O[C@H]2c1ccccc1` is lower in composite z-score: 0.534 for the first, -0.34 for the second.

Going from `CC(=CC1CCCCC1)[C@@H](NC(=O)c1cccnc1)c1ccc(-c2ccccc2)cc1` to `C=C(CCCC)/C(=C/C[C@H](OC(=O)c1ccncc1)c1ccc(OCCO)cc1)c1cc(C(=O)OC)ccc1OC`, the composite z-score falls from 0.298 to -0.0191.
